# PubChem BioAssay (EPA / NIEHS)
# The source made the active and inactive calls. Rule for the calls: active = hit-call score of the fitted dose curve at least 0.9, where 1 is the maximum; inactive = score below 0.9.
# Assay: CCTE_Shafer_MEA_acute_spike_number: CCTE's Neural Acute Assay for Total Number of Spikes, Shafer Lab (AID 2284008);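 for AC50: curve fitted for decrease in spike count so AC50 reflects inhibitors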
# Procedure, shortened: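 Total spike count from 40 min recordings before and during compound exposure (0.03-40 uM), given as per-well percent change. Cortical cultures from rat, DIV 13 or 15, 37 C; adaptive detection threshold 8x rms noise.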
SMILES,AC50,outcome
COc1ccc(OC(F)(F)F)cc1CN[C@H]1CCCN[C@H]1c1ccccc1,1.72 µM (active),–
CN(C)CCCN1c2ccccc2Sc2ccc(Cl)cc21,–,inactive
c1ccc2occc2c1,–,inactive
O=C(N[C@@H](c1ccccc1)[C@@H]1CCCCN1)c1cccc(C(F)(F)F)c1Cl,4.39 µM (active),–
C/C=C/c1ccc(OC)cc1,–,inactive
OCC(CO)n1cnc(-c2ccc(F)cc2)c1-c1ccnc(Oc2ccccc2)n1,–,inactive
CC(C)COC(=O)CCCCC(=O)OCC(C)C,–,inactive
CCCCC(CC)COP(=O)(OCC(CC)CCCC)OCC(CC)CCCC (configuration not stated),–,inactive
CN(C)C(=O)NC1(c2ccccc2)CCN(CCC[C@]2(c3ccc(Cl)c(Cl)c3)CCCN(C(=O)c3ccccc3)C2)CC1,–,inactive
CC(N)=O,–,inactive
CCCC(=O)O,–,inactive
CC(C)NCC(O)c1ccc(O)c(O)c1 (configuration not stated),–,inactive
O=C(O)CN(CC(=O)O)CC(=O)O,–,inactive
Oc1ccc(O)cc1,–,inactive
CN(C)C(=O)NC1(c2ccccc2)CCN(CC[C@@]2(c3ccc(F)c(F)c3)CN(C(=O)c3ccccc3)CCO2)CC1,4.16 µM (active),–
NC(=Nc1ccccc1)Nc1ccccc1,2.02 µM (active),–
Cc1cc(Cc2ccc(N)c(C)c2)ccc1N,15.8 µM (active),–
